Source: PubChem (several laboratories)
Compounds with a hit are over-represented: about 8.7% of the library has one in this group of screens.
PostGolgi yeast: phenotypic screen on post-Golgi transport, primary screen; inhibition, % at 10 µM; post-Golgi transport phenotypic cell assay; 98,000 compounds, 0.9% hits;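 also: yeast cells grown in 1536-well plates; yeast grown about 18 h at 30C before absorbance read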
PostGolgi ctrl: growth inhibition of yeast control strain, primary screen, counter-screen for post-Golgi transport modulator project | AID 738, 2007 | inhibition, % at 10 µM | efflux-deficient yeast background strain, growth absorbance A615, 16 h | 98,000 compounds, 5% hits
Smad3 FoxH1 inh: Smad3/FoxH1 peptide binding inhibitors, primary screen, biochemical, TR-FRET; Mothers against decapentaplegic homolog 3 (Homo sapiens), P84022; TR-FRET Smad3/Dy647-FoxH1 peptide binding, europium anti-His; inhibition, % at 25 µM; 88,000 compounds, 0.29% hits;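 active = compounds that reduce the energy-transfer binding signal between the protein and its labelled peptide by more than half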
Cav3 T inh: Cav3.2 calcium influx blockers – cell-based, Fluo-4 calcium fluorescence, FDSS, MLSMR library, primary screen; 100,000 compounds, 4% hits; B-score at 10 µM; Cav3.2-expressing cells; stronger effect = lower value;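 active = single-dose well whose peak fluorescence ratio is a statistical outlier from its plate by either plate-standardised score or position-corrected B-score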
TNAP act mid DEA: human TNAP enzyme activators, primary screen, biochemical, luminescent, intermediate phosphate acceptor level | Alkaline phosphatase, tissue-nonspecific isozyme (Homo sapiens), P05186 | purified TNAP, CDP-star luminescence, 100 mM DEA, 30 min; stronger effect = higher value; scale: 0 levamisole-inhibited, 1 vehicle-only enzyme | activation factor at 20 µM | 64,000 tested, under 10 active | AID 813, 2007;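 active = activation factor of at least 2 at 20 µM, relative to controls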
DAT uptake mod: changed hDAT dopamine uptake under cocaine IC80, either direction, primary screen, cocaine antagonist project, cell-based, LLC-PK1 hDAT, [14C]-dopamine uptake, MLSMR; Sodium-dependent dopamine transporter (Homo sapiens), Q01959; LLC-PK1 hDAT cells, [14C]-dopamine uptake with cocaine IC80; actives deviate in either direction; B-score at 10 µM; 110,000 compounds, 1.3% hits; AID 449768, 2010;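 active = Z score or B-score, a plate-position-corrected score, falls beyond the plate's 99.7% confidence bounds, in either direction; inactive = both scores lie inside the 99.7% bounds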
Target sequence (Q01959 whole entry, looked up): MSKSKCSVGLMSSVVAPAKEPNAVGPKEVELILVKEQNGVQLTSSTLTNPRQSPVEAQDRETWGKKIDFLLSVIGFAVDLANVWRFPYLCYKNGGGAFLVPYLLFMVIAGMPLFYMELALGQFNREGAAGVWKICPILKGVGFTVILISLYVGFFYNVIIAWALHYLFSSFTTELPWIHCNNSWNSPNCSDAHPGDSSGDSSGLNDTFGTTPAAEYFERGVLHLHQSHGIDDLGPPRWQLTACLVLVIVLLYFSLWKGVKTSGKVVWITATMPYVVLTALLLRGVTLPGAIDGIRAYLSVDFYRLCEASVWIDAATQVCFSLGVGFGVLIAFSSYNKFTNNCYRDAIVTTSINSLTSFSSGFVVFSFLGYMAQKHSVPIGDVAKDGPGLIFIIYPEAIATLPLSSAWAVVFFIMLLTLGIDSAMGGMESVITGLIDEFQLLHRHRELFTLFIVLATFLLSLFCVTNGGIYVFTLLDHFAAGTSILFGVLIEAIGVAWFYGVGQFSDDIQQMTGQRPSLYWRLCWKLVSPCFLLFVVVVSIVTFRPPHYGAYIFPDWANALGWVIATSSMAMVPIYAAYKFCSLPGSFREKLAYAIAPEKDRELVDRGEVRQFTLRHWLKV
A number is an active result; i = inactive; nt = no result given. Rule as the data show it, unless noted: active = inhibition above about 30%; inactive = the rest.

SMILES	PostGolgi yeast	PostGolgi ctrl	Smad3 FoxH1 inh	Cav3 T inh	TNAP act mid DEA	DAT uptake mod
Cc1ccc(-c2nnn(CC(=O)N(c3ccccc3F)C(CC(C)C)C(=O)NCC3CCCO3)n2)cc1 (stereo not given)	i	i	nt	-4.4	nt	i
COc1ccc(NC(=O)C=C(C)C)cc1Cl	i	i	i	i	i	i
Cc1ccc(N(C(=O)Cn2nnc(-c3ccc(F)cc3)n2)C(CC(C)C)C(=O)NCC2CCCO2)cc1 (stereo not given)	i	i	nt	-7.4	nt	i
CC(=O)N(c1c(C)n(C)n(-c2ccccc2)c1=O)C1(C(=O)NC2CCCCC2)CCCCC1	i	i	i	i	nt	i
CC[C@@H](C)C(NC(=O)OC(C)(C)C)c1cn([C@@H](Cc2ccc(O)cc2)C(=O)N2CCN(C(=O)OC(C)(C)C)CC2)nn1 (stereo not given in full)	nt	nt	nt	i	nt	1.96
Cc1cc(N2CCCCC2)nc(NCc2ccccc2)n1	i	i	i	i	nt	i
O=C(c1ccccc1Nc1ccc(SC(F)F)cc1)N1CCCCC1	i	i	i	-7.05	nt	i
COC(=O)CNC(=O)c1c(-c2ccccc2Cl)noc1C	i	i	i	i	i	i
Cc1cc(NC(=O)CSc2nnc(-c3cccs3)n2N)no1	i	i	i	i	nt	i
COc1ccc(CCNc2oc(COc3ccccc3Cl)nc2C#N)cc1OC	i	i	i	-5.8	i	i
CC(C)CC(C(=O)NCC1CCCO1)N(C(=O)Cn1nnc(-c2ccc(F)cc2)n1)c1cccc(C(F)(F)F)c1 (stereo not given)	i	i	nt	i	nt	i
O=C(NCc1ccncc1)Nc1ccccc1Cl	i	i	i	i	i	i
Cc1nc(N2CCN(c3ccccc3)CC2)nc2c1C(=O)CC(C)C2 (stereo not given)	i	37	i	i	i	i
COc1ccc(CNC(=O)NS(=O)(=O)c2ccc(C)cc2)cc1	nt	nt	nt	i	nt	i
Cc1ccc(C)c(N/C=C(\C#N)c2nc3ccccc3o2)c1	nt	nt	nt	i	nt	i
CS(=O)(=O)c1nc(-c2ccccc2)cc(-c2ccccc2)c1C#N	i	54	i	i	nt	i
CCc1cc2cc(C)cc(C)c2nc1SCC(=O)N1CCCC1	nt	nt	i	i	nt	i
COc1ccc(OCCCSc2ncccn2)cc1	i	i	i	i	i	i
COc1ccc(NC(=O)N2CCC(c3nc(-c4cccs4)no3)CC2)cc1	i	i	i	nt	i	nt
COc1ccccc1/C=N/n1c(N)c(C(=O)NC2CCCCC2)c2nc3ccccc3nc21	i	i	nt	i	nt	i
Cc1ccc(S(=O)(=O)N=Nc2c(O)[nH]c3ccccc23)cc1	i	i	i	i	nt	i
CC(C)CN1C(=S)SC(C)(C)C1n1oc(=O)n(-c2ccc(Cl)cc2)c1=O (stereo not given)	i	i	i	-4.07	nt	i
Cc1cc(/C=N/NC(=O)c2cccs2)c(C)n1-c1ccccc1	i	i	nt	-7.9	nt	i
CCOc1ccc(-c2nc(CSCC(=O)NCCN3CCOCC3)c(C)o2)cc1	i	i	nt	i	i	i
CCN1CCN(CCCNC(=O)c2cc3cc4ccc(OC)cc4nc3o2)CC1	i	35	i	i	i	i
SMILES	PostGolgi yeast	PostGolgi ctrl	Smad3 FoxH1 inh	Cav3 T inh	TNAP act mid DEA	DAT uptake mod
Cc1cc(C)c2[nH]c(=O)c(C(c3nnnn3Cc3ccc4c(c3)OCO4)N3CCCCC3)cc2c1 (stereo not given)	nt	nt	i	i	i	i
Cc1ccc2c(CC(=O)O)coc2c1	i	i	i	i	i	i
Cc1cc2occ(CC(=O)NC3=NCCS3)c2cc1C(C)C	i	i	i	i	i	i
CCCOc1ccc(N2CC(C(=O)Nc3ccc4c(c3)OCO4)CC2=O)cc1 (stereo not given)	i	i	i	i	i	i
O=C(CCCN1C(=O)c2ccccc2C1=O)Oc1ccc(F)cc1	i	38	i	i	i	i
COC(=O)CNC(=O)CNC(=O)c1nn(-c2ccc(OC)c(Cl)c2)c(=O)c2ccccc12	i	35	nt	nt	nt	nt
O=C(CS(=O)(=O)Cc1ccccc1)N1CCN(c2cccc(C(F)(F)F)c2)CC1	i	i	i	-4.3	i	i
C=CCSC1=N/C(=C\c2ccc(C)o2)C(=O)S1	i	i	i	i	i	i
C=C(C)Cn1c(N2CCC(Cc3ccccc3)CC2)nc2c1c(=O)[nH]c(=O)n2C	i	54.5	i	-4.02	nt	nt
Cc1cc2c3c(c1)C1(SCC(=O)N1c1ccc(F)cc1)C(=O)N3C(C)(C)CC2C (stereo not given)	i	33	i	-3.4	nt	i
COc1ccc(CN2CCN(c3ccccn3)CC2)c(OC)c1	i	i	i	i	i	i
CCS(=O)(=O)N1CCN(C2CCC(c3ccccc3)CC2)CC1 (stereo not given)	i	i	i	i	i	i
CCN(CC)CCN1C(=O)C(=O)/C(=C(/O)c2c(C)[nH]c(C(=O)OC)c2C)C1c1cccs1 (stereo not given)	i	i	i	i	nt	i
C=C(C)COc1ccc(-c2[nH]ncc2-c2ccccc2)c(O)c1	45	62	i	i	nt	i
CCCCN(CCNP(=O)(OCC)OCC)CP(=O)(OCC)OCC	i	i	i	i	nt	i
Cc1cc(C)n(C(=O)C23CC4CC(CC(C4)C2)C3)n1	i	i	i	-5.6	i	i
COc1ccc(CCNC(=O)N2CCOCC2)cc1	nt	nt	i	i	nt	i
CN(CC(=O)Nc1ccccc1N1CCOCC1)S(=O)(=O)c1ccc(F)cc1	i	31	i	i	nt	i
CCCCNC(=O)NS(=O)(=O)c1ccc(C)cc1	nt	nt	i	i	i	i
Cc1ccc(C(=O)C[n+]2cccc3ccccc32)cc1	i	i	nt	i	nt	i
COc1ccc(COc2cc(-c3cccc(OC)c3)nc3ccc(NC(=O)c4cccnc4)cc23)cc1	nt	nt	nt	i	nt	2.67
C=CCNc1nc(-c2ccccc2)c(C(=O)OCC)cc1C#N	i	i	nt	-4.4	nt	i
COc1ccc(OCC(O)CNC(=O)c2ccc(Br)cc2)cc1 (stereo not given)	i	i	i	i	i	i
CC(C)(C)NC(=O)C(c1ccccn1)N(C(=O)c1ccc2c(c1)OCCO2)C1CCCC1 (stereo not given)	i	31	i	i	i	i
CCOC(=O)C(O)(CC(=O)c1ccc(OC)cc1)C(F)(F)F (stereo not given)	nt	nt	i	i	nt	-8.8
SMILES	PostGolgi yeast	PostGolgi ctrl	Smad3 FoxH1 inh	Cav3 T inh	TNAP act mid DEA	DAT uptake mod
Cc1cc(N)n2ncc(-c3cccc(Br)c3)c2n1	i	33	i	i	i	i
COc1ccccc1OCCn1cc(C(=O)c2ccco2)c2ccccc21	35	i	i	i	i	i
Cc1cc(N)n2ncc(-c3ccccc3)c2n1	i	i	i	i	i	i
CC(NC(=O)Nc1nnc(C(F)(F)F)s1)(C(F)(F)F)C(F)(F)F	i	i	i	-7.7	i	i
CC(OC(=O)CN(C)S(=O)(=O)c1ccc(Cl)cc1)C(=O)Nc1cccc(Cl)c1 (stereo not given)	i	i	nt	-6.6	nt	i
N=c1c2c(ncn1CCN1CCOCC1)Oc1ccc3ccccc3c1C2c1ccccc1 (stereo not given)	i	i	i	i	nt	i
CC(=O)Nc1cc2c(nc1C)nc(C)n2Cc1ccc(Br)cc1	i	i	i	i	i	i
